# The full ranking holds about 16,000 sequences; the median of “rpm ratio (pull-down/input)” is about 0.94, and the highest 2% start at about 1.7. The entries come from a sample that favours the highest values as a whole.
# Biological target: T1, MBP-FoxP1dN (Mus musculus, UniProt P58462 326-579)
# T1 sequence: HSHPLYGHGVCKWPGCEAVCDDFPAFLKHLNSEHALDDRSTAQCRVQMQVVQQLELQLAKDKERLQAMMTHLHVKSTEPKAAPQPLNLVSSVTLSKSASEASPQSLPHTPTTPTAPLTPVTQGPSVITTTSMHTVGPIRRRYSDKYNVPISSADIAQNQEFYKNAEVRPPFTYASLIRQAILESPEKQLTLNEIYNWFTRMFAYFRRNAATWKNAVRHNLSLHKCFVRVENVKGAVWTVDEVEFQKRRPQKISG
# Assay: PD-seq (MBP pull-down with sequencing); 20 mM Tris-HCl pH 7.5, 100 mM NaCl, 1.5 mM MgCl2, 0.4 uM protein, 0.1 uM dsDNA library, 30 min, room temperature, amylose pull-down; high values mean tight binding
# Details: protein: recombinant; tags: His6-MBP; chain copies: 2; dsDNA, one strand shown
# Procedure, shortened: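 A fragment of mouse FoxP3 or FoxP1 without its N-terminus, carrying a His6-MBP tag and produced in E. coli, was combined at 0.4 µM with a 0.1 µM degenerate double-stranded DNA library filled in with Klenow. The mixture sat for 30 min at room temperature in Tris pH 7.5 buffer containing NaCl and MgCl2. Protein–DNA complexes were captured on amylose resin, washed three times, and the DNA was freed with proteinase K, barcoded by PCR and sequenced on Illumina. Binding is expressed as reads-per-million enrichment of pull-down over input, with replicates pooled.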
row,Sequence,binding signal
1,GATGATTGTTCTCCCAGCTGATGAATTACGATCGTCGAGTAAACAAATTTTCCTAATCTTTCTGTTCAAGCGCCATCTAC,0.952 RPM ratio (pull-down/input)
2,GATGATTGTTCTCCCAGCTGATGAATTAAATGCGTCGAGTAAACAAATTTTCCTAATCTTTCTGTTCAAGCGCCATCTAC,1.43 RPM ratio (pull-down/input)
3,GATGATTGTTCTCCCAGCTGATGAATTAATAATCTCGAGTAAACAAATTTTCCTAATCTTTCTGTTCAAGCGCCATCTAC,1.06 RPM ratio (pull-down/input)
4,GATGATTGTTCTCCCAGCTGATGAATTAGCAGGATCGAGTAAACAAATTTTCCTAATCTTTCTGTTCAAGCGCCATCTAC,0.814 RPM ratio (pull-down/input)
5,GATGATTGTTCTCCCAGCTGATGAATTAATCGCGTCGAGTAAACAAATTTTCCTAATCTTTCTGTTCAAGCGCCATCTAC,1.01 RPM ratio (pull-down/input)
6,GATGATTGTTCTCCCAGCTGATGAATTTCGCATTTCGAGTAAACAAATTTTCCTAATCTTTCTGTTCAAGCGCCATCTAC,1.28 RPM ratio (pull-down/input)
7,GATGATTGTTCTCCCAGCTGATGAATTTTGATATTCGAGTAAACAAATTTTCCTAATCTTTCTGTTCAAGCGCCATCTAC,1.19 RPM ratio (pull-down/input)
8,GATGATTGTTCTCCCAGCTGATGAATTAGTAACATCGAGTAAACAAATTTTCCTAATCTTTCTGTTCAAGCGCCATCTAC,1.45 RPM ratio (pull-down/input)
9,GATGATTGTTCTCCCAGCTGATGAATTCGGACCCTCGAGTAAACAAATTTTCCTAATCTTTCTGTTCAAGCGCCATCTAC,0.79 RPM ratio (pull-down/input)
10,GATGATTGTTCTCCCAGCTGATGAATTTCTGTGTTCGAGTAAACAAATTTTCCTAATCTTTCTGTTCAAGCGCCATCTAC,1.23 RPM ratio (pull-down/input)
11,GATGATTGTTCTCCCAGCTGATGAATTATATTTGTCGAGTAAACAAATTTTCCTAATCTTTCTGTTCAAGCGCCATCTAC,2.29 RPM ratio (pull-down/input)
12,GATGATTGTTCTCCCAGCTGATGAATTATGTATATCGAGTAAACAAATTTTCCTAATCTTTCTGTTCAAGCGCCATCTAC,1.79 RPM ratio (pull-down/input)
13,GATGATTGTTCTCCCAGCTGATGAATTATTCTTGTCGAGTAAACAAATTTTCCTAATCTTTCTGTTCAAGCGCCATCTAC,1.16 RPM ratio (pull-down/input)
14,GATGATTGTTCTCCCAGCTGATGAATTGTATTTATCGAGTAAACAAATTTTCCTAATCTTTCTGTTCAAGCGCCATCTAC,2.72 RPM ratio (pull-down/input)
15,GATGATTGTTCTCCCAGCTGATGAATTCTGAATATCGAGTAAACAAATTTTCCTAATCTTTCTGTTCAAGCGCCATCTAC,0.974 RPM ratio (pull-down/input)
16,GATGATTGTTCTCCCAGCTGATGAATTTATGACCTCGAGTAAACAAATTTTCCTAATCTTTCTGTTCAAGCGCCATCTAC,0.986 RPM ratio (pull-down/input)
17,GATGATTGTTCTCCCAGCTGATGAATTTCTAGTTTCGAGTAAACAAATTTTCCTAATCTTTCTGTTCAAGCGCCATCTAC,0.858 RPM ratio (pull-down/input)
18,GATGATTGTTCTCCCAGCTGATGAATTAGCGACCTCGAGTAAACAAATTTTCCTAATCTTTCTGTTCAAGCGCCATCTAC,0.762 RPM ratio (pull-down/input)
19,GATGATTGTTCTCCCAGCTGATGAATTTCTATTTTCGAGTAAACAAATTTTCCTAATCTTTCTGTTCAAGCGCCATCTAC,2.01 RPM ratio (pull-down/input)
20,GATGATTGTTCTCCCAGCTGATGAATTGTCACCCTCGAGTAAACAAATTTTCCTAATCTTTCTGTTCAAGCGCCATCTAC,1 RPM ratio (pull-down/input)

row,Sequence,binding signal
1,GATGATTGTTCTCCCAGCTGATGAATTAGACGGGTCGAGTAAACAAATTTTCCTAATCTTTCTGTTCAAGCGCCATCTAC,0.832 RPM ratio (pull-down/input)
2,GATGATTGTTCTCCCAGCTGATGAATTGTTATTTTCGAGTAAACAAATTTTCCTAATCTTTCTGTTCAAGCGCCATCTAC,3.47 RPM ratio (pull-down/input)
3,GATGATTGTTCTCCCAGCTGATGAATTTGATTGCTCGAGTAAACAAATTTTCCTAATCTTTCTGTTCAAGCGCCATCTAC,1.16 RPM ratio (pull-down/input)
4,GATGATTGTTCTCCCAGCTGATGAATTTTATGTATCGAGTAAACAAATTTTCCTAATCTTTCTGTTCAAGCGCCATCTAC,1.71 RPM ratio (pull-down/input)
5,GATGATTGTTCTCCCAGCTGATGAATTCTATTTTTCGAGTAAACAAATTTTCCTAATCTTTCTGTTCAAGCGCCATCTAC,1.61 RPM ratio (pull-down/input)
6,GATGATTGTTCTCCCAGCTGATGAATTGTCCCTCTCGAGTAAACAAATTTTCCTAATCTTTCTGTTCAAGCGCCATCTAC,0.967 RPM ratio (pull-down/input)
7,GATGATTGTTCTCCCAGCTGATGAATTTGGCAGCTCGAGTAAACAAATTTTCCTAATCTTTCTGTTCAAGCGCCATCTAC,0.875 RPM ratio (pull-down/input)
8,GATGATTGTTCTCCCAGCTGATGAATTCTAGTGGTCGAGTAAACAAATTTTCCTAATCTTTCTGTTCAAGCGCCATCTAC,0.86 RPM ratio (pull-down/input)
9,GATGATTGTTCTCCCAGCTGATGAATTTGTTGTGTCGAGTAAACAAATTTTCCTAATCTTTCTGTTCAAGCGCCATCTAC,2.48 RPM ratio (pull-down/input)
10,GATGATTGTTCTCCCAGCTGATGAATTTCTACATTCGAGTAAACAAATTTTCCTAATCTTTCTGTTCAAGCGCCATCTAC,0.939 RPM ratio (pull-down/input)
11,GATGATTGTTCTCCCAGCTGATGAATTGACTACATCGAGTAAACAAATTTTCCTAATCTTTCTGTTCAAGCGCCATCTAC,1.22 RPM ratio (pull-down/input)
12,GATGATTGTTCTCCCAGCTGATGAATTGCGTACGTCGAGTAAACAAATTTTCCTAATCTTTCTGTTCAAGCGCCATCTAC,1.1 RPM ratio (pull-down/input)
13,GATGATTGTTCTCCCAGCTGATGAATTGAAAGCCTCGAGTAAACAAATTTTCCTAATCTTTCTGTTCAAGCGCCATCTAC,0.795 RPM ratio (pull-down/input)
14,GATGATTGTTCTCCCAGCTGATGAATTGTTTATTTCGAGTAAACAAATTTTCCTAATCTTTCTGTTCAAGCGCCATCTAC,2.77 RPM ratio (pull-down/input)
15,GATGATTGTTCTCCCAGCTGATGAATTCAAGCTCTCGAGTAAACAAATTTTCCTAATCTTTCTGTTCAAGCGCCATCTAC,0.854 RPM ratio (pull-down/input)
16,GATGATTGTTCTCCCAGCTGATGAATTTTTCGCGTCGAGTAAACAAATTTTCCTAATCTTTCTGTTCAAGCGCCATCTAC,1.01 RPM ratio (pull-down/input)
17,GATGATTGTTCTCCCAGCTGATGAATTATGTTAATCGAGTAAACAAATTTTCCTAATCTTTCTGTTCAAGCGCCATCTAC,1.21 RPM ratio (pull-down/input)
18,GATGATTGTTCTCCCAGCTGATGAATTAGCTCGGTCGAGTAAACAAATTTTCCTAATCTTTCTGTTCAAGCGCCATCTAC,0.829 RPM ratio (pull-down/input)
19,GATGATTGTTCTCCCAGCTGATGAATTGAGCGTGTCGAGTAAACAAATTTTCCTAATCTTTCTGTTCAAGCGCCATCTAC,0.844 RPM ratio (pull-down/input)
20,GATGATTGTTCTCCCAGCTGATGAATTTTTTTACTCGAGTAAACAAATTTTCCTAATCTTTCTGTTCAAGCGCCATCTAC,0.958 RPM ratio (pull-down/input)
